From PubChem
SENP8 block-1 – SENP8 (human) protease inhibition; Q96LD8; AID 602440; inhibition, % at 20 µM; hit rate 0.64% among 360,000; recombinant SENP8, Nedd8 substrate fluorescence; in the data active = inhibition mostly above about 40%, no sharp cut-off; inactive = mostly below about 27%
HSP90 refold inh – HSP90 refolding inhibition in rabbit reticulocyte lysate; luciferase refolding luminescence, 3 h; inhibition, % at 5.6 µM; hit rate 0.91% among 290,000; AID 1789;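 active = inhibition above the screen-wide mean plus 3 SD, computed separately per campaign, cut at about 16% in these data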;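 also: 0% = DMSO wells and 100% = 60 µM geldanamycin wells; inhibitors lower the luminescence because luciferase stays unfolded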
SENP7 inh – SENP7 protease inhibition. Q9BQF6. recombinant SENP7, Z-RLRGG-aminoluciferin luminescence, 40 min. inhibition, % at 5 µM. hit rate 1.5% among 330,000. AID 434973;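 active = inhibition above about 50% at the single test dose, limit read from the data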;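 also: plate controls were DMSO with enzyme for no effect and no enzyme buffer wells for full effect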
SENP8 block-2 – SENP8 protease inhibition; purified SENP8, Z-RLRGG-aminoluciferin cleavage, luminescence; inhibition, % at 10 µM; hit rate 1.2% among 330,000; AID 2540; in the data active = inhibition above about 50%
SENP6 inh – SENP6 protease inhibition | Q9GZR1 | Recombinant SENP6 catalytic domain, aminoluciferin luminescence | hit rate 1.8% among 330,000 | inhibition, % at 10 µM;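 active = inhibition above about 50% at the single tested dose, limit read from the data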;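 also: plate controls were DMSO wells with enzyme for no effect and DMSO wells lacking enzyme for full effect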
Target sequence (Q9GZR1 628-1112 limits assumed): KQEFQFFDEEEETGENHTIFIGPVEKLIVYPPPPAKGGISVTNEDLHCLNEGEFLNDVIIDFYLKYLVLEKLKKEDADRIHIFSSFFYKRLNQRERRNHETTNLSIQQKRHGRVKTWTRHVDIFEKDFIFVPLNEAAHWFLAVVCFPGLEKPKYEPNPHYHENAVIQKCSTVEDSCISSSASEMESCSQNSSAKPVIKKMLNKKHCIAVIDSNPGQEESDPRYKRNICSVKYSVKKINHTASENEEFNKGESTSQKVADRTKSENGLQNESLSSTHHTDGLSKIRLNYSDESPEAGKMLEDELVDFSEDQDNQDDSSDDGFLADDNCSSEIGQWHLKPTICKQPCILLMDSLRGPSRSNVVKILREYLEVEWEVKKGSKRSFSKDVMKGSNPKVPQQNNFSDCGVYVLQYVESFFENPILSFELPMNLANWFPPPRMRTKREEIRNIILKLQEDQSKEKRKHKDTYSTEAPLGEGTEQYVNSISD
SENP8 conf – confirmation of human SENP8 protease inhibitors | shares compounds with SENP7 inh | Recombinant SENP8, Z-RLRGG-aminoluciferin luminescence, 60 min | inhibition, % at 12.5 µM | hit rate 40% among 6,200;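 active = mean inhibition across replicates above about 50%, limit read from the data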
SENP6 confirm – confirmation of human SENP6 protease inhibitors; shares compounds with SENP7 inh; recombinant SENP6, Z-RLRGG-aminoluciferin luminescence; inhibition, % at 12.5 µM; hit rate 58% among 6,200; AID 488915
SENP7 confirm – human SENP7 inhibition, confirmed; inhibition, % at 12.5 µM; recombinant SENP7, Z-RLRGG-aminoluciferin luminescence, 40 min; hit rate 69% among 6,200; shares compounds with SENP7 inh
Casp3 SENP sel – caspase-3 inhibition (SENP selectivity assay) | purified caspase-3, Z-DEVD-aminoluciferin luminescence, 60 min | shares compounds with SENP7 inh | hit rate 60% among 6,200 | inhibition, % at 12.5 µM | AID 488918;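 active = mean inhibition above about 50%, limit read from the data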;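 also: plate controls were enzyme with DMSO for no effect and wells without caspase-3 for full effect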
Luc interf – interferes with luciferase luminescence in SENP counter-screen. shares compounds with SENP7 inh. Pre-incubated SENP8/Z-RLRGG-aminoluciferin, luciferase luminescence interference. inhibition, % at 12.5 µM. hit rate 39% among 6,200;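 active = mean inhibition above about 50% when retested at one dose, limit read from the data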;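 also: plate controls were DMSO wells with completed reaction for no effect and substrate without enzyme for full effect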
* = called active by the depositor; · = no result given. This is a sample that favours compounds with a hit; in the whole collection about 2.8% have one here.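 The calls were made as follows, unless noted: active = mean inhibition above about 50% in the one-dose retest (limit read from the data); inactive = the rest.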

SMILES	SENP8 block-1	HSP90 refold inh	SENP7 inh	SENP8 block-2	SENP6 inh	SENP8 conf	SENP6 confirm	SENP7 confirm	Casp3 SENP sel	Luc interf
CCC(=O)Oc1ccc(NC(=O)c2ccco2)cc1	11.4	0.7	5.9	-16.5	-26.7	·	·	·	·	·
CCOc1ccc(NS(=O)(=O)c2ccc(OCC(=O)N3CCCC3)cc2)cc1	10.6	1.6	91.2*	6.8	-32.0	7.8	6.3	8.9	3.6	3.7
CCSc1nnc(NC(=O)c2cnccn2)s1	·	·	4.3	6.9	-2.7	·	·	·	·	·
COc1ccc2c(c1OC)C(=O)N(c1cccc(C)c1)C2	-16.2	-1.9	59.2*	32.8	71.1*	65.2*	64.5*	89.8*	83.9*	70.2*
CC1=CC(=C2C(=O)c3ccccc3C2=O)C=C(C)N1Cc1ccco1	15.5	1.6	-2.0	-3.7	20.4	·	·	·	·	·
CC(=Nc1ccc(C)c(C)c1)C1=C(O)CSC1=O	-17.6	3.1	9.3	22.3	54.3*	58.1*	56.4*	81.8*	73.8*	63.6*
O=C(Cc1ccccc1F)Nc1ccc(SC(F)F)cc1	18.8	-4.1	43.3	25.6	60.7*	5.0	2.0	53.2*	18.5	28.5
CCOc1cc(/C=C2/C(=O)N(c3ccccc3)N=C2C)ccc1OC(=O)c1cccs1	38.1	10.9	18.4	-6.5	19.8	·	·	·	·	·
COc1ccc(OC)c(S(=O)(=O)NCCCn2ccnc2)c1	13.2	-3.0	-2.9	-7.9	-0.2	·	·	·	·	·
Cc1cc(C)cc(NC(=O)CN2CCC(NC(=O)Cc3ccccc3)CC2)c1	2.7	1.1	2.6	-4.9	4.4	·	·	·	·	·
CC(=O)NCCC(Cc1ccccc1)c1ccco1 (stereo not given)	11.9	-0.1	0.0	-2.8	13.3	·	·	·	·	·
O=C(CC(NC(=O)OCc1ccccc1)C(=O)OCc1ccccc1)OCc1ccccc1 (stereo not given)	-3.5	·	·	·	·	·	·	·	·	·
Cc1sc2nc(-c3cccs3)oc(=O)c2c1C	-34.8	4.5	50.9*	35.2	14.8	39.2	35.7	60.3*	32.4	50.0
CCc1ccc(C(=O)COC(=O)c2cccnc2Cl)cc1	-4.0	-1.0	93.8*	87.5*	93.0*	90.1*	90.1*	100.1*	93.0*	87.9*
Cc1cccc(NC(=O)C(=O)N/N=C/c2ccncc2)c1	6.0	-0.1	1.5	1.6	2.6	·	·	·	·	·
Cc1ccc(CSc2nnc(SCC(=O)N/N=C/c3c(C)nn(-c4ccccc4)c3C)s2)cc1	15.6	-8.0	55.4*	41.4	75.1*	12.0	26.0	39.1	11.6	6.4
O=C(O)COn1c(-c2ccccc2)nc2ccc([N+](=O)[O-])cc21	4.0	4.5	88.1*	70.2*	82.1*	1.3	0.5	33.3	52.9*	55.8*
Cc1cccc(SCc2noc(C(=O)NCC3CCCO3)c2C(=O)O)c1 (stereo not given)	5.4	-2.0	-9.6	-0.8	-0.2	·	·	·	·	·
Nc1ccc2nn(-c3cc([N+](=O)[O-])ccc3O)nc2c1	15.6	2.4	-1.1	12.0	26.8	·	·	·	·	·
O=C(Nc1ccc(C(=O)N2CCCCC2)cc1)C1=CSCCO1	4.1	7.6	80.7*	67.6*	79.4*	77.5*	74.0*	91.2*	90.9*	77.4*
CCCCCCCN=CC1=C(O)CC(c2ccccc2)CC1=O (stereo not given)	9.8	3.5	1.0	-4.2	5.5	·	·	·	·	·
Cc1ccc(NC(=O)CSc2ncn(-c3ccccc3)n2)cc1C	16.9	2.0	-6.0	-11.0	-31.3	·	·	·	·	·
O=C(Nc1ccc2ccccc2c1)c1cnccn1	-13.3	9.5	74.7*	42.0	65.3*	52.3*	73.3*	91.8*	81.5*	31.4
NC(=O)c1c(NC(=O)c2ccccc2F)sc2c1CCCC2	-159.7	-1.4	20.2	18.8	56.4*	-7.4	25.9	2.0	4.1	-4.4
CCOc1ccc(/C=N/Nc2ccccn2)cc1	10.3	3.7	95.0*	91.4*	83.7*	62.9*	93.6*	101.9*	64.8*	12.2
Cc1c(N=Cc2nc3ccccc3[nH]2)c(=O)n(-c2ccccc2)n1C	22.3	2.9	0.8	15.5	-4.8	·	·	·	·	·
Cc1occc1C(=O)Nc1ccc2c(c1)CCC2	4.8	-3.7	93.5*	85.9*	91.3*	92.4*	91.9*	99.2*	93.7*	92.0*
